Test results: PubChem BioAssay (NCATS)
Where “and” joins values, the source holds several entries; their conditions need not be identical. Equal values may be shown once. Records with an inconclusive call do not appear. Calls of active or inactive are those of the source. The call rests on the fitted dose curve; in most records, active means well fitted curve in the direction sought with a large enough effect; inconclusive means small, poorly fitted or top-dose-only effect, or another doubt; inactive means no such curve, though single readings can be large; an effect the other way counts as inactive or inconclusive.

Columns and labels:
[1] = BET inhibitor-based combinations targeting novel dependencies in MECOM-rearranged (r) AML: SET-2 cell line (AID 2202231); conditions: SET-2 AML cells viability, CellTiter-Glo luminescence, 48 h; viability: active compounds read low, concentration not given here; further: nearly all actives have a fitted effect of over 35% in size;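 on viability: plate controls were DMSO treated cells for no effect and wells without cells for full effect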
Outline: (§1)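 Viability of cells (500 per well) is scored by luminescent CellTiter-Glo at 48 hr post-dosing. Eleven-point titrations are normalized to DMSO and empty controls and reduced to AUC values.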

[2] = BET inhibitor-based combinations targeting novel dependencies in MECOM-rearranged (r) AML: MV-4-11 cell line (AID 2202233); conditions: MV-4-11 AML viability, CellTiter-Glo luminescence, 48 h; series mostly up to 46 µM; further: nearly all actives have a fitted effect of over 45% in size;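 on viability, % of control: plate controls were DMSO for no effect and blank wells for full effect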
Outline: (§2)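 Using pin-tool transfer, drugs were added in 11 doses to cells (500/well), incubated 48 hr, and assessed with CellTiter-Glo. Z-AUC is a mean-centring transformation applied separately to each screened line.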

[3] = BET inhibitor-based combinations targeting novel dependencies in MECOM-rearranged (r) AML: HNT-34 cell line (AID 2202234); conditions: HNT-34 AML viability, CellTiter-Glo luminescence, 48 h; series mostly up to 46 µM; further: nearly all actives have a fitted effect of over 35% in size;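 on viability (% of control): plate controls were vehicle wells for no effect and cell-free wells for full effect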
Outline: as §2

[4] = BET inhibitor-based combinations targeting novel dependencies in MECOM-rearranged (r) AML: UCSD-AML1 cell line (AID 2202235); conditions: UCSD-AML1 AML cells viability, CellTiter-Glo, 48 h; series mostly up to 46 µM; further: nearly all actives have a fitted effect of over 40% in size;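 on viability (% of control): plate controls were DMSO vehicle wells for no effect and blank wells for full effect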
Outline: as §2

[5] = BET inhibitor-based combinations targeting novel dependencies in MECOM-rearranged (r) AML: AML-191 cell line (AID 2202236; further: nearly all actives have a fitted effect of over 35% in size;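 on viability (% of control): plate controls were vehicle wells for no effect and wells without cells for full effect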); conditions: AML-191 viability, CellTiter-Glo luminescence, 48 h; series mostly up to 46 µM
Outline: as §1

[6] = BET inhibitor-based combinations targeting novel dependencies in MECOM-rearranged (r) AML: AML-194 cell line (AID 2202237; further: nearly all actives have a fitted effect of over 40% in size;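 on viability (% of control): plate controls were vehicle wells for no effect and wells without cells for full effect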); conditions: AML-194 (MECOM-r AML) viability, CellTiter-Glo, 48 h; series mostly up to 46 µM
Outline: as §1
Potency means the concentration at half of the fitted maximal effect.

CCN(C)S(=O)(=O)Nc1ccc(F)c(C(=O)c2c[nH]c3ncc(-c4cnc(C5CC5)nc4)cc23)c1F
active: Potency [1] 18.6 µM | Potency [2] 23.5 µM | Potency [3] 4.17 µM | Potency [4] 20.9 µM | Potency [5] 16.6 µM

CN[C@H]1CN(c2ccc3c(=O)c(C(=O)O)cn(-c4nccs4)c3n2)C[C@@H]1OC
active: Potency [1] 2.41 µM | Potency [2] 0.27 µM | Potency [3] 0.679 µM | Potency [4] 0.855 µM | Potency [5] 1.35 µM

Nc1nc2cc(-c3ccc4ncc(C(=O)N5CCOCC5)n4c3)ccc2o1
active: Potency [2] 16.6 µM | Potency [3] 16.6 µM | Potency [4] 8.33 µM
inactive: viability [1] 99.4%

C=C1C(=CC=C2CCC[C@]3(C)[C@@H]([C@H](C)C=C[C@H](C)C(C)C)CC[C@@H]23)C[C@@H](O)C[C@@H]1O
active: Potency [1] 23.5 µM | Potency [2] 16.6 µM | Potency [3] 18.6 µM | Potency [5] 23.5 µM
inactive: Potency [4]

C[C@@H]1N=C(N)NC(N(C)C)=N1
inactive: viability [1] 102% | Potency [2] | Potency [3] | Potency [4] | Potency [5] | Potency [6]

CN(C)N=Nc1nc[nH]c1C(N)=O
inactive: Potency [3] | Potency [4] | Potency [6]
active: Potency [1] 16.6 µM | Potency [2] 9.34 µM | Potency [5] 14.8 µM

Cc1ccc(NC(=O)[C@H]2CCCN(C(=O)c3c(C)cccc3F)[C@H]2c2ccc(NC3CCCC3)cc2)cc1C(F)(F)F
active: Potency [3] 9.34 µM
inactive: viability [1] 94.7% | Potency [2] | Potency [4] | Potency [5]

CN1CCC(c2c(O)cc(O)c3c(=O)cc(-c4ccccc4Cl)oc23)C1CO (configuration not stated)
active: Potency [1] 1.32 µM | Potency [2] 0.934 µM | Potency [3] 0.833 µM | Potency [4] 1.05 µM | Potency [5] 0.662 µM | Potency [6] 1.05 µM

Cc1cc(-n2c(=O)ccc3cnc4[nH]ccc4c32)ccc1F
active: Potency [2] 16.6 µM | Potency [4] 18.6 µM | Potency [5] 20.9 µM
inactive: viability [1] 115% | Potency [3]

CN(CCOc1ccc(C[C@H](Nc2ccccc2C(=O)c2ccccc2)C(=O)O)cc1)c1ccccn1
inactive: viability [1] 94.3% and 95.3% | Potency [2] | Potency [3] | Potency [4] | Potency [5] | Potency [6]

CCOC(=O)[C@H](CCc1ccccc1)N[C@H]1CCc2ccccc2N(CC(=O)O)C1=O
inactive: viability [1] 115% | Potency [3] | Potency [4] | Potency [5] | Potency [6]
active: Potency [2] 7.42 µM

O=C(O)/C=C/c1ccc(Cn2ccnc2)cc1
inactive: viability [1] 125% | Potency [2] | Potency [3] | Potency [4] | Potency [5]

C[C@H](NC(=O)CCC(F)(F)F)C(=O)N[C@@H]1C(=O)N(CCO)c2ncccc2-c2ccccc21
inactive: viability [1] 95.9% | Potency [2] | Potency [3] | Potency [4] | Potency [5] | Potency [6]

N#Cc1ccc(N(Cc2ccc(Br)cc2)n2cnnc2)cc1
active: Potency [2] 20.9 µM | Potency [3] 16.6 µM
inactive: viability [1] 93.5% | Potency [4] | Potency [5] | Potency [6]

COc1nc(OCc2cccc(-c3ccccc3)c2C)ccc1CNCCNC(C)=O
active: Potency [1] 26.3 µM | Potency [2] 16.6 µM | Potency [3] 26.3 µM | Potency [4] 20.9 µM | Potency [5] 18.6 µM | Potency [6] 26.3 µM

CCS(=O)(=O)Nc1ccc(Oc2ccc(F)cc2F)c(-c2cn(C)c(=O)c3[nH]ccc23)c1
active: Potency [1] 0.0525 µM | Potency [2] 0.0083 µM | Potency [3] 0.0742 µM | Potency [4] 0.132 µM | Potency [5] 0.0742 µM

Cn1cc(-c2nc(N[C@@H]3CCCC[C@@H]3N)c(F)c3c2C(=O)NC3)cn1
active: Potency [2] 0.148 µM | Potency [3] 2.35 µM
inactive: viability [1] 112%

CC(C)(C)C(=O)N1N=CC[C@H]1c1ccccc1
inactive: viability [1] 112% | Potency [2] | Potency [3] | Potency [4] | Potency [5] | Potency [6]

COCCNc1cc(NC(=O)N2CCCc3cc(CN4CCN(C)CC4=O)c(C=O)nc32)ncc1C#N
inactive: viability [1] 114% | viability, % of control [2] 97.1% [at 8.46 µM] | viability (% of control) [3] 102% [at 8.46 µM] | viability (% of control) [4] 96.8% [at 8.46 µM] | viability (% of control) [5] 96.5% [at 8.46 µM] | viability (% of control) [6] 95.1% [at 8.46 µM]

CS(=O)(=O)c1ccc(-c2cnc(NCc3ccco3)n3cnnc23)cc1
inactive: viability [1] 108% | Potency [2] | Potency [3] | Potency [4] | Potency [5]

C=CCNC1=C2CC(C)CC(OC)C(O)C(C)/C=C(\C)C(OC(N)=O)C(OC)/C=C/C=C(\C)C(=O)NC(=CC1=O)C2=O (configuration not stated)
active: Potency [1] 8.33 µM | Potency [2] 0.166 µM | Potency [3] 3.32 µM | Potency [4] 1.32 µM

Nc1nccc2c1ncn2[C@@H]1C=C(CO)[C@@H](O)[C@H]1O
active: Potency [1] 0.525 µM | Potency [2] 0.166 µM | Potency [3] 0.833 µM

CC(C)(C)NC(=O)c1cncn1C1CCN(c2ccc(-c3nnc(C(F)(F)F)o3)cn2)CC1
active: Potency [1] 16.6 µM | Potency [3] 4.68 µM | Potency [5] 13.2 µM

c1ccc(CNCc2ccc(CN3CCCNCCNCCCNCC3)cc2)nc1
inactive: viability [1] 110% | Potency [3] | Potency [4] | Potency [5] | Potency [6]

C=CC(=O)N[C@H]1CN(c2nc(Nc3cn(C)nc3OC)c3ncn(C)c3n2)C[C@@H]1F
inactive: viability [1] 87.8% | Potency [3]

CN(C(=O)CNC(=O)/C=C/c1cccc(Cl)c1)C1CCS(=O)(=O)CC1
inactive: Potency [3] | Potency [4]
active: Potency [1] 0.662 µM

CS(=O)(=O)c1ccc([C@@H](CC2CCCC2)C(=O)Nc2nccs2)cc1
inactive: viability [1] 79.4% | Potency [3] | Potency [4]

O=C(O)CCCCN(CCc1ccccc1OCc1ccc(CCc2ccccc2)cc1)Cc1ccc(C(=O)O)cc1
active: Potency [3] 2.09 µM
inactive: viability [1] 108%

Cc1cc(O)c(-c2ccc([C@@H](C)CN)cc2)c2c1[nH]c(=O)c1sccc12
active: Potency [1] 0.372 µM | Potency [3] 0.0417 µM | Potency [5] 0.0833 µM

Cc1ccc(NC(=O)NCc2ccc3c(c2)CN(C2CCC(=O)NC2=O)C3=O)cc1Cl (configuration not stated)
active: Potency [1] 0.0295 µM | Potency [2] 0.0026 µM | Potency [5] 0.0023 µM | Potency [6] 0.0019 µM

Cc1cc(-c2ccc(CC(=O)Nc3ccc(-c4cccnc4)cc3)cc2)ccn1
active: Potency [1] 16.6 µM | Potency [2] 13.2 µM | Potency [5] 9.34 µM

COc1cc(OC)c(NC(=O)Nc2cc(C)on2)cc1Cl
inactive: viability [1] 115% | Potency [3] | Potency [5]

Cc1nc(NC(=O)N2CCC[C@H]2C(N)=O)sc1-c1csc(C(C)(C)C)n1
inactive: viability [1] 98.3% | Potency [3]
active: Potency [5] 16.6 µM

NC1=N[C@@]2(c3cc(NC(=O)c4ccc(F)cn4)ccc3F)COC[C@H]2CS1
inactive: viability [1] 112% | Potency [3] | Potency [4] | Potency [5] | Potency [6]

C[C@]12CC[C@@H]3c4ccc(O)cc4CC[C@H]3[C@@H]1C[C@@H](O)[C@@H]2O
inactive: viability [1] 109% | Potency [3] | Potency [4] | Potency [5] | Potency [6]

CN(CCOc1ccc(-c2ccc3c(c2)OCO3)cc1C(C)(C)C)CC(=O)O
inactive: viability [1] 105% | Potency [3] | Potency [4] | Potency [6]

CNC(=O)Cn1cc(-c2ccc3c(c2)C(F)CC32NC(=O)N(CC(=O)N(Cc3ccc(F)cc3)C(C)C(F)(F)F)C2=O)cn1 (configuration not stated)
active: Potency [1] 3.72 µM | Potency [3] 0.0833 µM | Potency [4] 0.148 µM

OC[C@H]1O[C@@H](S[C@@H]2O[C@H](CO)[C@H](O)[C@H](n3cc(-c4cccc(F)c4)nn3)[C@H]2O)[C@H](O)[C@@H](n2cc(-c3cccc(F)c3)nn2)[C@H]1O
inactive: viability [1] 115% | Potency [2] | Potency [5] | Potency [6]

CC(=O)O/N=C1/C(c2c(O)[nH]c3cc(Br)ccc23)=Nc2ccccc21
inactive: Potency [4]
active: Potency [1] 14.8 µM | Potency [3] 2.95 µM | Potency [5] 18.6 µM

C=CC[C@@H]1/C=C(\C)C[C@H](C)C[C@H](OC)[C@H]2O[C@@](O)(C(=O)C(=O)N3CCCC[C@H]3C(=O)O[C@H](/C(C)=C/[C@@H]3CC[C@@H](O)[C@H](OC)C3)[C@H](C)[C@@H](O)CC1=O)[C@H](C)C[C@@H]2OC
active: Potency [3] 23.5 µM | Potency [4] 26.3 µM | Potency [5] 18.6 µM | Potency [6] 20.9 µM
inactive: viability [1] 51.4%

CCC(=O)O[C@]1(C(=O)CO)CC[C@H]2[C@@H]3CCC4=CC(=O)CC[C@]4(C)[C@H]3CC[C@@]21C
inactive: viability [1] 101% | Potency [2] | Potency [4] | Potency [6]

Cc1ccc(C(=O)N(CCCN)[C@@H](c2oc3cc(Cl)ccc3c(=O)c2Cc2ccccc2)C(C)C)cc1
active: Potency [1] 0.166 µM | Potency [3] 0.0132 µM | Potency [4] 0.0148 µM | Potency [5] 0.0468 µM

COC(=O)[C@H](CCCN=C(N)N)NS(=O)(=O)c1ccc(C)cc1
inactive: viability [1] 112% | Potency [3] | Potency [4] | Potency [5] | Potency [6]

COc1ccc(S(=O)(=O)NCc2ccc(C(=O)NCCc3ccc(Cl)cn3)cc2)cc1
inactive: viability [1] 98% | Potency [3] | Potency [4] | Potency [6]

C=C1CCC[C@]2(C)C=C3OC(=O)C(C)=C3C[C@@H]12
inactive: viability [1] 112% | Potency [3] | Potency [4] | Potency [6]

CC(C)(C)S(=O)(=O)c1ccc2nccc(Nc3n[nH]c4ccc(F)cc34)c2c1
inactive: viability [1] 104% | Potency [3] | Potency [6]
active: Potency [4] 0.0012 µM | Potency [5] 10.5 µM

O=C1OC(COc2ccccc2[N+](=O)[O-])CC1Cc1ccccc1 (configuration not stated)
inactive: viability [1] 112% | Potency [3] | Potency [4] | Potency [5] | Potency [6]

O=c1oc2cc(O)ccc2s1
inactive: viability [1] 106% | Potency [3] | Potency [4] | Potency [5] | Potency [6]

CN(C)c1ccccc1CN1CCCN(Cc2ccccc2N(C)C)C1c1ccncc1
inactive: viability [1] 99.7% | Potency [3] | Potency [4] | Potency [5]

Cc1ccc2cc(-c3c(C)ccc(C(=O)c4c(-c5ccccc5)n(C)n(-c5ccccc5)c4=O)c3N)ccc2n1
inactive: viability [1] 92.3% | Potency [2] | Potency [5] | Potency [6]
